Among the data in PubChem BioAssay (Tox21) are outcome and Potency values, retold here.

A number with no mark means an inactive call. Results filed as inconclusive are left out. Calls of active or inactive are those of the source. Calls come from the whole dose curve; as a rule, active = well fitted curve in the direction sought with a large enough effect in the repeat runs; inconclusive = weak or mixed curves; inactive = no such curve, though single readings can be large; an effect the other way counts as inactive or inconclusive.

Assay [1] can be described thus: qHTS RealTime-Glo MT Cell Viability Assay in HEK293 cells - 0 hour (AID 1224880). Note: top concentration of the series differs between compounds; nearly all actives have a fitted effect of over 45% in size. In a few lines:
(§1)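 600 cells/well were plated with the nonlytic NanoLuc/prosubstrate reagent, pre-incubated 5 h, then given 23 nL of compound in DMSO. Incubation at 37 C for 40 h, with luminescence from viable-cell-reduced substrate read repeatedly from 0 h.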
For orientation: Quantitative high-throughput screening tests each substance at several concentrations.

Assay [2] can be described thus: A CellTox Green Cytotoxicity Assay to monitor cytotoxicity in HepG2 cells - 32 hour (AID 1224883). Note: nearly all actives have a fitted effect of over 50% in size. In a few lines: (§2)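 HepG2 cells, 600/well, preincubated 5 h with CellTox Green dye, then exposed to Tox21 compounds in DMSO at 37 C for up to 40 h. Dead-cell DNA fluorescence read at the indicated time point.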
A short description of assay [3]: qHTS RealTime-Glo MT Cell Viability Assay in HepG2 cells - 16 hour (AID 1224885). Note: nearly all actives have a fitted effect of over 50% in size. The method in brief: (§3)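 Cells + NanoLuc/prosubstrate dispensed (600 cells/well) → 5 h at 37 C/5% CO2 → compounds in DMSO transferred → 40 h incubation at 37 C, luminescence read at 0, 8, 16, 24, 32, 40 h.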
Assay [4] in a line: qHTS RealTime-Glo MT Cell Viability Assay in HEK293 cells - 24 hour (AID 1224886). Note: nearly all actives have a fitted effect of over 50% in size. Note: potency is the fitted concentration of half-maximal effect. In a few lines:
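Tox21 10K qHTS, HEK293, 600 cells/well, RealTime-Glo reagent co-dispensed with cells; 5 h preincubation, compound by pintool, 37 C, luminescence at 0–40 h.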

Assay [5] can be described thus: qHTS RealTime-Glo MT Cell Viability Assay in HEK293 cells - 8 hour (AID 1224887). Note: nearly all actives have a fitted effect of over 50% in size. Note: potency is the fitted concentration of half-maximal effect. In a few lines:
as §1

The nature of assay [6]: A CellTox Green Cytotoxicity Assay to monitor cytotoxicity in HEK293 cells - 16 hour (AID 1224888). Note: nearly all actives have a fitted effect of over 35% in size. Note: potency is the fitted concentration of half-maximal effect. In a few lines: (§4)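 HEK293 cells, 600/well, were preincubated 5 hours and then exposed to compounds at 37 C for up to 40 hours. A cell-impermeant cyanine dye staining dead-cell DNA was read by fluorescence at 0, 8, 16, 24, 32 and 40 h time points.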
A short description of assay [7]: qHTS RealTime-Glo MT Cell Viability Assay in HepG2 cells - 0 hour (AID 1224889). Note: nearly all actives have a fitted effect of over 50% in size. Note: potency is the fitted concentration of half-maximal effect. The method in brief: as §3
Assay [8] is described as follows: A CellTox Green Cytotoxicity Assay to monitor cytotoxicity in HEK293 cells - 32 hour (AID 1224881). Note: nearly all actives have a fitted effect of over 40% in size. The method in brief: as §4
Assay [9] is described as follows: A CellTox Green Cytotoxicity Assay to monitor cytotoxicity in HepG2 cells - 0 hour (AID 1224882). Note: nearly all actives have a fitted effect of over 35% in size. In a few lines: as §2
Assay [10] in a line: A CellTox Green Cytotoxicity Assay to monitor cytotoxicity in HEK293 cells - 8 hour (AID 1224884). Note: nearly all actives have a fitted effect of over 35% in size. The method in brief:
as §4

In the case of `CN1CCN(c2c(F)cc3c(=O)c(C(=O)O)cn(CCF)c3c2F)CC1`, the compound was classed as inactive in assay [1] and in [3]. Besides, the Potency entry in assay [2], in assay [4], in assay [5] and in assay [7] was “inactive” each time. For the same compound, the Potency in assay [6] is 5.35 µM (active).

Regarding `O=C1Nc2ccc([N+](=O)[O-])cc2C1=O`, the Potency result in assay [8], in assay [9], in assay [2], in assay [10], in [6] and in assay [7] was “inactive” each time. Besides, the compound was classed as inactive in [3].

`CC1(C)S[C@@H]2[C@H](NC(=O)C(C(=O)O)c3ccccc3)C(=O)N2[C@H]1C(=O)O` (stereo not given in full): the outcome in assay [1] and in assay [3] was inactive. Besides, the Potency result in assay [9], in assay [2], in assay [10], in assay [4], in assay [6] and in [7] was “inactive” in each case.

As for `CC1(C)O[C@@H]2C[C@H]3[C@@H]4CCC5=CC(=O)CC[C@]5(C)[C@@]4(F)[C@@H](O)C[C@]3(C)[C@]2(C(=O)CCl)O1`, the Potency entry in assay [8], in assay [9], in assay [10], in assay [5] and in [6] was “inactive” in each case. The compound was called inactive in assay [3]. Further, the Potency in assay [7] is 5.35 µM (active).

Regarding `O=Cc1ccc(O)c(O)c1O`, the compound was classed as inactive in [1] and in assay [3]. For the same compound, the Potency result in assay [9], in [10], in assay [4], in [5], in assay [6] and in assay [7] was “inactive” in each case.

Consider `COc1ccc2nc(NC(=O)Nc3ccccc3)sc2c1`, for which the compound was classed as inactive in assay [1] and in assay [3]. Further, the Potency result in assay [9], in assay [6] and in assay [7] was “inactive” in each case. Further, the Potency in assay [4] was 4.77 µM (active).

Turning to `CC/C=C\CCOC(=O)CCCCC`, the compound was classed as inactive in assay [1]. The Potency entry in [2], in [4], in assay [5] and in [6] was “inactive” throughout.

For `CCOC(=O)COc1ccc2c(c1)CC(NCC(O)c1cccc(Cl)c1)CC2` (stereo not given), the Potency entry in [9] and in assay [4] was “inactive” in each case. In addition, the outcome in [3] was inactive.

Regarding `O=C1CCCCC1C1CCCCC1` (stereo not given), the call in [1] and in [3] was inactive. Further, the Potency entry in assay [9], in assay [4], in assay [5], in assay [6] and in assay [7] was “inactive” throughout.

Consider `CCCc1c2oc(C(=O)O)cc(=O)c2cc2c(=O)cc(C(=O)O)n(CC)c12`, for which the compound was called inactive in assay [1] and in assay [3]. The Potency result in [9], in assay [2], in [4], in assay [5] and in [7] was “inactive” each time.

On to `CC1=CC(=O)CC(C)(C)C1=O`, for which the result in assay [1] and in [3] was inactive. The Potency entry in assay [10], in assay [4], in [5], in assay [6] and in assay [7] was “inactive” throughout.

Turning to `ICCc1ccccc1`, the outcome in assay [1] and in assay [3] was inactive. Also, the Potency entry in [9], in [2], in [10], in assay [4], in assay [6] and in assay [7] was “inactive” each time.

For the compound `Cc1ccc(C(C)C)cc1O`, the call in assay [1] and in [3] was inactive. Also, the Potency entry in assay [9], in assay [10], in assay [4], in [5], in [6] and in assay [7] was “inactive” throughout.

As for `CC1CN(c2ccccc2)NC1=O` (stereo not given), the call in [1] and in assay [3] was inactive. For the same compound, the Potency entry in [9], in [10], in assay [4], in assay [5], in assay [6] and in [7] was “inactive” each time.

In the case of `CCc1cc(Cl)c(OC)c(C(=O)NC[C@@H]2CCCN2CC)c1O`, the outcome in assay [1] and in [3] was inactive. The Potency result in [9], in [10], in assay [4], in assay [5], in assay [6] and in assay [7] was “inactive” throughout.

As to `CC(=O)Oc1cc(C(C)C)c(OCCN(C)C)cc1C`, the compound was called inactive in assay [1] and in assay [3]. In addition, the Potency result in [2], in assay [10], in assay [6] and in assay [7] was “inactive” in each case.

As for `O=C(Cl)c1cccc([N+](=O)[O-])c1`, the compound was called inactive in [1] and in [3]. In addition, the Potency entry in assay [9], in assay [2], in assay [4], in assay [5], in [6] and in assay [7] was “inactive” each time.

As to `Cc1c(-c2ccccc2)oc2c(C(=O)OCCN3CCCCC3)cccc2c1=O`, the call in assay [1] and in assay [3] was inactive. Moreover, the Potency result in [9], in assay [10], in [6] and in assay [7] was “inactive” throughout.

In the case of `CC[C@H]1CC[C@H](NCc2cc3c(cc2OC)[C@H]2C[C@H]2C(=O)N3C)[C@H](c2ccccc2)N1`, the compound was called inactive in assay [1] and in [3]. Moreover, the Potency entry in assay [10], in assay [6] and in [7] was “inactive” in each case. The Potency in assay [4] is 21.9 µM (active).

In the case of `CCN(O)CC`, the result in assay [1] and in assay [3] was inactive. The Potency result in assay [9], in assay [10], in assay [4], in assay [5], in [6] and in assay [7] was “inactive” throughout.

On to `Nc1ccc2ccccc2c1S(=O)(=O)O`, for which the compound was called inactive in assay [1] and in [3]. The Potency result in assay [9], in assay [2], in assay [4], in assay [5], in assay [6] and in [7] was “inactive” throughout.

Consider `COc1ccc(Nc2ccc(OC)cc2)cc1`, for which the Potency entry in [8], in [9], in assay [2], in [10], in assay [6] and in [7] was “inactive” in each case. In addition, in assay [3], the outcome was inactive. Moreover, in assay [5], the Potency was 14.1 µM (active).

As to `CC1=C2[C@H](/C=C(\C)C(=O)O)CC[C@@H](C)[C@H]2CC1`, the compound was classed as inactive in assay [1] and in assay [3]. In addition, the Potency entry in [9], in assay [2] and in assay [7] was “inactive” throughout. In [4], the Potency was 36 µM (active).

For the compound `CCOC(=O)NCCC[Si](OCC)(OCC)OCC`, the call in assay [1] and in [3] was inactive. Also, the Potency entry in assay [9], in [10], in assay [4], in [5], in [6] and in assay [7] was “inactive” throughout.

For `CC(C)NCC(O)COc1ccc(CCOCC2CC2)cc1` (stereo not given), the outcome in assay [1] and in assay [3] was inactive. Moreover, the Potency entry in assay [9], in [10], in assay [4], in assay [5], in assay [6] and in assay [7] was “inactive” throughout.

Regarding `O=CCCc1ccccc1`, the compound was classed as inactive in assay [1] and in assay [3]. Also, the Potency entry in assay [9], in [10], in assay [4], in assay [5], in assay [6] and in [7] was “inactive” each time.

As to `C=CCCCCCCCCO`, the result in assay [1] and in assay [3] was inactive. For the same compound, the Potency entry in assay [9], in assay [10], in [4], in assay [5], in [6] and in assay [7] was “inactive” throughout.

With `c1ccc(CN(CC2=NCCN2)c2ccccc2)cc1`, the compound was classed as inactive in [1] and in assay [3]. The Potency entry in [2], in assay [10], in assay [4], in [5], in assay [6] and in assay [7] was “inactive” each time.

Consider `CCCCCCOc1ccc(N)cc1`, for which the result in [1] and in assay [3] was inactive. Further, the Potency entry in assay [9], in assay [10], in assay [6] and in [7] was “inactive” throughout. Besides, in assay [5], the Potency is 19.5 µM (active).

With `CCOC(=O)c1ccccc1O`, the outcome in assay [1] and in [3] was inactive. The Potency entry in assay [9], in [2], in assay [10], in assay [4], in assay [6] and in assay [7] was “inactive” throughout.

For `O=S(=O)(O)C(F)(F)F`, the outcome in assay [1] and in assay [3] was inactive. Besides, the Potency result in assay [9], in [2], in assay [4], in assay [6] and in assay [7] was “inactive” in each case.

As for `Cc1cc2c(s1)Nc1ccccc1N=C2N1CCN(C)CC1`, the outcome in assay [1] and in [3] was inactive. Further, the Potency entry in assay [2], in assay [10], in [4], in assay [5], in assay [6] and in assay [7] was “inactive” in each case.
